Screens deposited in PubChem BioAssay by National Center for Advancing Translational Sciences (NCATS).
An excerpt weighted towards active compounds, which were near 11% of everything screened.
ALDH1A1 inh – qHTS Assay for Inhibitors of Aldehyde Dehydrogenase 1 (ALDH1A1). Aldehyde dehydrogenase 1A1 (Homo sapiens), P00352. Purified ALDH1A1, NADH fluorescence, propionaldehyde substrate. Potency, µM (doses to about 75.3 µM), for the others: at the top dose activity, negative = inhibition, hits mostly inhibitors. 7.3% of 220,000 active;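 note: potency is the fitted concentration of half-maximal effect; plate controls were no enzyme wells and a reference inhibitor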
PNC assembly inh – High Content Assay for Compounds that inhibit the Assembly of the Perinucleolar Compartment. 3.1% of 140,000 active. AID 2417, 2010. activity change (PNC), negative = inhibition, % at 10 µM. PC3M PTB-GFP, PNC prevalence imaging, 16 h; active compounds read low;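 active = readout at or below -70, meaning at least 70% loss of cells showing the perinucleolar compartment, a nuclear body marking cancer cells; inconclusive = readout between -30 and a set limit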;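 note: plate controls were DMSO wells for no effect and camptothecin positive control wells for full effect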
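Read-out is percentage of cells bearing a perinucleolar compartment, from automated 20x imaging of fixed, Hoechst-stained PC3M PTB-GFP cells. Cells were seeded 4 h, then exposed 16 h to compound (23 nl of library stock) in duplicate plates.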
HPGD inh – qHTS Assay for Inhibitors of HPGD (15-Hydroxyprostaglandin Dehydrogenase); 15-hydroxyprostaglandin dehydrogenase [NAD(+)] (Homo sapiens), P15428; Potency, µM, without a hit: at the top dose activity change, negative = inhibition, usual class: inhibitors; AID 894, 2007; purified HPGD, NADH fluorescence kinetic, PGE2 substrate; 4.3% of 150,000 active; note: potency is the fitted concentration of half-maximal effect
Target sequence (P15428 whole entry, looked up): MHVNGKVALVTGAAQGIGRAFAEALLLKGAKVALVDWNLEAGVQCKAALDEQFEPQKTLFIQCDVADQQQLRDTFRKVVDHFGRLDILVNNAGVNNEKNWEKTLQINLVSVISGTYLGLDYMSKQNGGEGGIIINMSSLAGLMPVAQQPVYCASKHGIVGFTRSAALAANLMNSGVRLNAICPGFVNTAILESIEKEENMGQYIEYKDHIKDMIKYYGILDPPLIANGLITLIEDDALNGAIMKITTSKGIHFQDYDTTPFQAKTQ
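NADH formation kinetics: reaction with 30 uM PGE2 and 1 mM NAD+ (final), 20 nM enzyme, Tris-HCl pH 8 with Tween 20, after 15 min compound preincubation at room temperature. Fluorescence change, last versus first of five reads.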
Numbers without * were called inactive; ? = inconclusive; · = no result given; ! = a repeat was not active; [ ] = another dose, or the depositor's remark. Unless noted, calls come from the whole dose curve; as a rule, active = well fitted inhibition curve with a large enough effect (not every such curve was filed as active); inconclusive = small, poorly fitted or top-dose-only effect, or another doubt; inactive = no such curve, though single readings can be large or run the other way. Unless noted, % is set by controls: 0 for no effect and ±100 for the full control effect.

SMILES	ALDH1A1 inh	PNC assembly inh	HPGD inh
O=C(COC(=O)c1ccc([N+](=O)[O-])s1)NC(=O)NCc1ccccc1	7.08µM*	·	·
COc1ccc(/C=N/Nc2ccc([N+](=O)[O-])cc2)cc1Cn1cc([N+](=O)[O-])cn1	?	-20.3	-12.6%
Cc1cc(C)c2nc(N3CCC(C(=O)NCc4cccnc4)CC3)sc2c1	3.6%	·	·
O=C(CSc1ccc(-c2ccco2)nn1)NCCc1ccccc1	7.08µM*	·	·
C[C@H](O)[C@@H]1C(=O)N2C(C(=O)O)=C(SCCN=CN)C[C@@H]12	-2.1%[20.9 µM]	·	-9.9%
COc1ccc(NS(=O)(=O)c2cc(OCC(N)=O)c(C)cc2Cl)cc1	0.7%	-2.6	-11.6%
COC(=O)CSc1nnc(CNC(=O)c2cc(OC)c(OC)c(OC)c2)n1C	-10.4%	?	·
COC(=O)c1ccc(C(NC(=O)OCc2ccccc2)/C(=C/[C@@H](C)C(=O)NCCc2c[nH]c3ccccc23)c2cccnc2)cc1 (some centres not stated)	-4.6%	·	-9.6%
CCCn1c(N2CCN(CC(=O)c3c(C)n(C)c4ccccc34)CC2)nc2c1c(=O)[nH]c(=O)n2C	?	-23.5	-3.3%
O=C(O)CCC(=O)NCc1c(Cl)cccc1Sc1ccc(Cl)cc1	11.9%	·	·
O=C(COC(=O)c1cccnc1Cl)Nc1ccc2c(c1)OCCO2	-6.9%	·	·
Cc1cc(C)nc(/N=c2/ssnc2Cl)c1	3.98µM*	-26.9	12.6µM*
O=C(C1CCN(S(=O)(=O)c2cccs2)CC1)N(c1ccccn1)C1CCCCC1	1.9%	·	·
c1ccc(Cn2cnc3ccccc32)cc1	1.5%	-8.5	1.5%
O=C(CCl)N(c1ccccc1)C1CCCCC1	0.0355µM*	·	·
CCc1ccc(N2C(=O)CN(Cc3sccc3C)C2=S)cc1	-3.4%	·	·
COc1cccc(NC(=O)c2cc(CN3C(=O)c4ccccc4C3=O)ccc2OC)c1	-0.6%	-13.8	-19.8%
COC(=O)NC(c1ccc2ccccc2c1)C(C(C)=O)C(=O)OC (configuration not stated)	-4.1%[13.5 µM]	·	·
Oc1ccc2ccccc2c1CN1CCN(c2ccccc2F)CC1	?	71.8	-26.4%
Cc1cc(Cl)nc(NC(=O)CSc2ccc(Cl)cc2)n1	-4.6%[13.5 µM]	·	0.4%
COc1ccccc1COCC(O)CN(Cc1ccco1)Cc1ccccc1O (configuration not stated)	-9.9%	-116.4*	-11.6%
CC(Oc1ccccc1)C(=O)N/N=C/c1ccccn1 (configuration not stated)	9.5%	·	·
Cc1ccc(O)c(Sc2cc(C)ccc2O)c1	-2.8%	0.8	15.8µM*
COc1ccc(CNC(=O)c2cnc(C)cn2)cc1	?	22.0	25.1µM*
N=C1CCC[C@@H]1C(=S)SCCC(N)=O	11.2%[13.5 µM]	·	-9.6%
SMILES	ALDH1A1 inh	PNC assembly inh	HPGD inh
Brc1ccc(-c2noc(COc3ccc4c(c3)CCC4)n2)o1	-7.2%	-80.3*	-16.3%
Cc1cc(C(=O)NN)c2cc(Br)ccc2n1	?	-7.2	-28.3%
O=C(N/N=C/c1cccc([N+](=O)[O-])c1)c1ccccc1-n1cccc1	-9.3%	·	·
COC(=O)c1ccccc1NC(=O)CSc1nccn1C	-10.2%	22.7	-10.9%
CC(C)=C[C@H]1[C@@H](COC(=O)c2ccccc2Cl)C1(C)C	1.3%[13.5 µM]	·	-7.3%
Cc1ccccc1-n1c(SCC(=O)N2CCN(c3ccccc3)CC2)nnc1-c1ccncc1	?	-12.6	-7.0%
COc1cc(OC)cc(C(=O)NCCCN2CCN(CCCNC(=O)c3cc(OC)cc(OC)c3)CC2)c1	-7.8%	25.3	-2.4%
COc1ccc(NS(=O)(=O)c2ccc(Oc3cccc(C(=O)O)c3)cc2)cc1	0.708µM*	·	·
CC(Oc1ccccc1F)C(=O)NCCN1CCCCC1 (configuration not stated)	13.4%	-8.8	-3.4%
C/C(=N\NC(=O)COc1ccccc1-c1ccccc1)c1cccnc1	14.1µM*	·	·
O=c1c2ccccc2ncn1-c1ccccc1C(F)(F)F	2.2%	·	·
O=C1c2ccccc2C(=O)c2c1ccc(O)c2O	?	·	28.2µM*
CCNc1nc(NC(C)C)nc(N(n2cnnc2)S(=O)(=O)c2ccc(C)cc2)n1	2.24µM*	83.4	-6.9%
CCOC(=O)C1=C(C)NC(C)=C(C(=O)OCC)C1C(=O)OCC(=O)N(C)C1CCS(=O)(=O)C1 (configuration not stated)	6.2%	·	·
O=C(NCc1csc(-c2cccs2)n1)c1cccc(Cl)c1	-6.4%	·	·
COCCn1c(=O)cnc2cnc(OCc3ccccc3)nc21	-2.9%	·	-9.9%
O=C(NCc1cccnc1)/C(=C\c1ccc(-c2cccc(Cl)c2)o1)S(=O)(=O)c1ccccc1	?	?	-6.3%
Cn1c(=O)[nH]c(=O)c2c1nc(SCCN1CCCCC1)n2CCCc1ccccc1	?	?	28.2µM*
CCOc1ccccc1/C=C(/NC(=O)c1ccccc1)C(=O)NC(C)c1ccccc1 (configuration not stated)	?	?	-5.5%
CC(C)c1ccc(NCCC(=O)c2ccc(Br)cc2)cc1	3.98µM*	?	-7.8%
NCCc1nnc(SCc2ccccc2F)o1	-1.0%	61.8	-9.5%
CNS(=O)(=O)c1cccc(C(=O)Nc2cccc(Cl)c2)c1	-1.7%	-93.9*	-2.7%
CCN(C(=O)CCc1nc(-c2ccccc2F)no1)c1cc(OC)ccc1OC	?	5.7	22.4µM*
CCCc1cc(=O)oc2cc(C)cc(OCc3nn[nH]n3)c12	?	20.4	?
COC(=O)[C@@H](NC(=O)O[C@@H]1C(=O)c2cc(OC)ccc2O[C@H]1c1cccc(OC)c1)C(C)C	-12.6%	·	-8.9%
SMILES	ALDH1A1 inh	PNC assembly inh	HPGD inh
COC[C@H]1OC=C[C@@H](OC)[C@@H]1OC	-0.8%	·	-2.5%
N#C/C(=C\c1cccc(Cl)c1)c1n[nH]c(Cn2cncn2)n1	-7.4%	32.0	?
CCOC(=O)c1c(NC(=O)c2cnn3c2NC(c2cccc(OC)c2)CC3C(F)(F)F)sc2c1CCCC2 (configuration not stated)	-10.0%	56.9	?
COCCCn1c(SCc2nnc(-c3ccccc3)o2)nc2sc3c(c2c1=O)CCC3	?	?	14.1µM*
CN(c1cccc(NC(=O)CN(c2cccc(Cl)c2)S(=O)(=O)c2ccccc2)c1)S(C)(=O)=O	-2.5%	50.5	·
Nc1c(C(=O)Nc2ccc(F)cc2)sc(=S)n1-c1ccccc1F	12.6µM*	·	·
CCNc1ncc2nc(-c3cccs3)c(=O)n(-c3ccc(OC)cc3)c2n1	?	·	-12.5%
O=c1c(CCc2ccccc2)nc2cnc(Oc3ccccc3)nc2n1C1CC1	11.2µM*	·	·
CC[C@H](C)[C@H]1O[C@]2(CC[C@@H]1C)C[C@@H]1C[C@@H](C/C=C(\C)[C@H](O[C@@H]3C[C@H](OC)[C@H](O[C@@H]4C[C@H](OC)[C@@H](O)[C@H](C)O4)[C@H](C)O3)[C@@H](C)/C=C/C=C3\CO[C@@H]4[C@H](O)C(C)=C[C@@H](C(=O)O1)[C@]34O)O2	-16.5%	·	·
O=c1c2c3c(sc2ncn1/N=C/c1ccccc1)CCCC3	11.2µM*	-15.8	0.1%
